Integrin act MD = qHTS for Activators of Integrin-Mediated Alleviation for Muscular Dystrophy; alpha7betagal myoblasts, beta-gal FDG fluorescence, 48 h; Potency, µM (top dose mostly 38.3 µM), for the others: top-dose activation, hits mostly activators; hit rate 0.064% among 350,000; AID 624291, 2012;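 further: potency means the concentration at half of the fitted maximal effect; 100% = response of the positive control SU9516; nearly all actives have a fitted effect of over 60% in size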
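alpha7betagal+/- myoblasts (passage 13, 250/well) treated 48 h at 37C with compounds at 1:260 dilution of DMSO stock. Lysed, then beta-galactosidase activity read as FDG fluorescence (ex 480/em 540) after 30 min, with pre-read for autofluorescence.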
BRCA1 expr act = qHTS Assay to Identify Small Molecule Activators of BRCA1 Expression. AID 624202, 2012. MCF7-BRCA1-FFLuc reporter, luminescence, 48 h; response scale: scaled: vehicle 0%, 10 µM genistein 100%. Potency, µM (top dose mostly 46.1 µM), for the others: top-dose activation, hits mostly activators. hit rate 1.1% among 380,000; further: potency means the concentration at half of the fitted maximal effect; nearly all actives have a fitted effect of over 80% in size
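Compounds are tested at multiple concentrations on MCF7 BRCA1-luciferase reporter cells seeded at 2000 per well; after 48 h, a single luminescence end-point is taken and curves fitted to the normalized data.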
IL2 activator = qHTS of IL-2 Activators | IL-2 activation reporter assay, cell-based qHTS; stimulated with anti-CD3/CD4/CD28 beads; in transgenic mouse T cells | activation, % (series mostly up to about 46 µM) | hit rate 0.065% among 360,000 | AID 652025, 2013; in the data active means activation above about 50%; inconclusive means mostly about 30% to 49%; further: 0% is about no effect
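First, unstimulated transgenic mouse T cells were exposed to compound for 60 min. Next, anti-CD3/anti-CD4-coated beads with anti-CD28 were added. Finally, after 18 h at 37 degrees C, EGFP and DsRed were imaged.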
Apoferritin bind = qHTS Assay for Identification of Novel General Anesthetics; Potency, µM (highest dose often 77.5 µM), inactives show at the highest dose activity change, negative = displacement, actives largely listed as inhibitors; apoferritin/1-aminoanthracene competitive binding, fluorescence; hit rate 0.074% among 350,000; Ferritin light chain (Equus caballus), P02791; AID 485281, 2010; further: potency means the concentration at half of the fitted maximal effect; on the % scale 0 is the no-effect control and ±100 the full control effect; nearly all actives have a fitted effect of over 20% in size
Target sequence (P02791 2-175 limits assumed): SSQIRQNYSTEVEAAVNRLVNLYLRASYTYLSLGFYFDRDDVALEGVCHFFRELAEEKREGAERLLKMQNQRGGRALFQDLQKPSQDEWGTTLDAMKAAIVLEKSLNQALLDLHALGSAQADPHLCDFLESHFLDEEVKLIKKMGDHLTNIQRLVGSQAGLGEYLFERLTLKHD
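Horse-spleen apoferritin (10 uM) in 50% saturated 1-aminoanthracene in PBS was incubated 10 min at room temperature with compound. Fluorescence (ex 380, em 535 nm) was normalized to free and bound 1-AMA, with concentration-response fitted by a four-parameter Hill equation.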
PKM2 act = qHTS Assay for Activators of Human Muscle isoform 2 Pyruvate Kinase; Potency, µM (highest dose often 57.5 µM), without a hit: at the highest dose activation, hits mostly activators; hit rate 0.34% among 260,000; purified PKM2, Kinase-Glo ATP luminescence, activation; response scale: 0% is enzyme alone, no compound; Pyruvate kinase PKM (Homo sapiens), P14618; further: potency means the concentration at half of the fitted maximal effect; on the % scale 0 is the no-effect control and ±100 the full control effect; nearly all actives have a fitted effect of over 55% in size
Target sequence (P14618 whole entry, looked up, canonical isoform): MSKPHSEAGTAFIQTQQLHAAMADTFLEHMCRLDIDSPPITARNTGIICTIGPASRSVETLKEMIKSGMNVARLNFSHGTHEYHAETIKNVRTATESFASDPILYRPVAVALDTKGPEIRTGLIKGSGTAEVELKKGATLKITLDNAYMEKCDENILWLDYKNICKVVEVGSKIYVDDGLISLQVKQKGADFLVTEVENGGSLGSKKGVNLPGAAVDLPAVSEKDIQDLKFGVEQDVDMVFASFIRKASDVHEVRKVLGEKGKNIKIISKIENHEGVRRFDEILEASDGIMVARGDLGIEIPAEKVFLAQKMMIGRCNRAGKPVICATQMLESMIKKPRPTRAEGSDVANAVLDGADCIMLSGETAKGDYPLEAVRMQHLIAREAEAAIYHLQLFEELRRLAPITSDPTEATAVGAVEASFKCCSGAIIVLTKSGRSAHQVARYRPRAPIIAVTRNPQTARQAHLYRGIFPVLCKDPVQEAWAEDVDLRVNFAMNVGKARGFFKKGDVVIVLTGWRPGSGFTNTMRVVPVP
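hPK-M2, >95% pure; 0.1 mM ADP / 0.5 mM PEP final; imidazole pH7.2 buffer w/ 7 mM MgCl2, 50 mM KCl; 1 h RT; Kinase-Glo lum. Intermediate enzyme activity for dual inhibitor/activator qHTS.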
Starred values were filed as active, the others as inactive; ? = inconclusive; . = not tested or not shown; ! = not active in a repeat; [ ] = another dose, or the depositor's remark. Sampled rows, rich in hits. Any-hit rate of the full collection: about 1.3%. Unless noted, the call rests on the fitted dose curve; in most records, active means well fitted curve in the direction sought with a large enough effect; inconclusive means small, poorly fitted or top-dose-only effect, or another doubt; inactive means no such curve, though single readings can be large; an effect the other way counts as inactive or inconclusive.

SMILES	Integrin act MD	BRCA1 expr act	IL2 activator	Apoferritin bind	PKM2 act
COCCCCOc1cc2nc(N3CCCN(C)CC3)nc(NC3CCN(C)CC3)c2cc1OC	.	-54%	.	.	.
CCOC(=O)c1csc(NC(=O)c2cccs2)n1	5%	7.9µM*	0	-8%	-1%
CN(C)c1ccc(-c2nnc(SCC(=O)NCc3ccco3)n2C)cc1	.	0%	.	.	.
O=C(NC1CCCCC1)c1cc(-c2ccc(O)cc2)on1	1%	?	1	2%	-1%
CC(=O)c1cccc(NC(=S)NC(=O)c2ccc(C)cc2)c1	6%	7.9µM*	5	-17%	3%
O=C(/C=C/c1ccccc1)Nc1cccnc1Cl	?	10µM*	2	-10%	-15%[11.5 µM]
N#Cc1c2c(c(Cl)n3c1nc1ccccc13)CCCC2	.	-1%	.	.	.
Cc1ccc(C)c(NC(=O)Cn2cc(S(=O)(=O)Cc3cccc(Cl)c3)c3ccccc32)c1	.	.	.	37%	.
COc1ccc(C(=O)/C=C/C(=O)N(CC(=O)NC2CCCCC2)Cc2ccc(F)cc2)c(O)c1	4%	-58%	-1	-8%	7.9µM*
N#C/C(=C\c1ccc(OCc2ccc(Br)cc2)cc1)C(=O)Nc1cccc(C(=O)O)c1	-49%	7.1µM*	0	-19%	2%
CCNc1oc(COc2cccc(C)c2)nc1C#N	23%	11µM*	0	?	-1%
Cc1cc(C(=O)N/N=C/c2ccc([N+](=O)[O-])s2)n[nH]1	-54%	-82%	-5	2%	3%
COCCNS(=O)(=O)c1ccc2c(c1)Cc1cc(S(=O)(=O)NCCOC)ccc1-2	5%	-3%	-1	-10%	26%
COc1ccccc1N1CCN(C(=O)c2ccc(NS(=O)(=O)c3ccc(C)cc3)cc2)CC1	19%	-27%	-1	-23%	8.9µM*
CSc1ccccc1C(=O)Nc1nc2ccccc2c(=O)[nH]1	?	11µM*	0	-23%	4%
Cc1onc(-c2ccccc2Cl)c1C(=O)Nc1nnc(C2CCCCC2)s1	.	-6%	.	.	.
Cc1ccc(NC(=O)C2CCN(c3nc(-c4ccc(C(C)C)cc4)no3)CC2)c(Cl)c1	.	.	.	-8%	.
O=C1C=C[C@@H](O)[C@H]2[C@@H]3C(=O)N(Cc4ccccc4)C(=O)[C@@H]3CC[C@H]12	.	.	.	5%[15.3 µM]	.
Cn1ncc(Cl)c1C(=O)Nc1cccc(Cl)c1	-21%	-49%	-1	-16%	-2%
COc1cc(C(C(=O)NC2CCCCC2)N(C(=O)c2snc(C(N)=O)c2N)c2ccc(C)cc2)ccc1O (stereo not given)	7.9µM*	-41%	-3	-2%	5%
CCc1ccc(/C=C2/SC(=S)N(CCC(=O)Nc3cccnc3)C2=O)cc1	34%	-32%	54*	-8%	4%
CC(=O)Nc1cc(O)c2nonc2c1O	.	-61%	.	.	.
COCC(=O)Nc1c(C(=O)Nc2cccc(OC)c2)oc2ccccc12	16%	?	0	4%	-15%
CC1(C)CC(=O)/C(=N/Nc2ccc(Cl)cc2)CO1	?	3.5µM*	0	-5%	0%
COc1ccc(Cl)cc1NC(=O)CSc1nc2c([nH]c3ccccc32)c(=O)n1-c1ccccc1	.	.	.	8%	.
SMILES	Integrin act MD	BRCA1 expr act	IL2 activator	Apoferritin bind	PKM2 act
O=C(CSc1ccc(Br)cc1)NC1CCCCCC1	4%	71%	-5	.	.
CNc1cccc(-c2ccccc2C(C)=O)n1	.	-10%	1	.	.
CCc1ccccc1N=Cc1c(C)c(C#N)c2[nH]c3ccccc3n2c1=O	15%	7%	123*	.	.
Cc1ccc(-c2nc3cc(Cl)ccc3o2)cc1NC(=O)COc1ccccc1C	.	2%	.	.	.
Cc1cccc(-n2ncc3c(NCc4cccnc4)ncnc32)c1	-12%	2.5µM*	-4	-14%	-6%
CC(=O)Nc1ccc(C(=O)OCCc2ccccc2)cc1	26%	5µM*	0	-9%	-1%
CCC1CCCCN1C(=O)c1ccc2nc(Cc3ccc(OC)cc3)oc2c1 (stereo not given)	34%	11µM*	-2	?	.
Cc1ccsc1/C=N/NC(=O)c1ccc(-n2cccc2)cc1	1%	11µM*	3	-18%	2%
N#Cc1c(N2CCOCC2)nsc1-c1ccc(C(F)(F)F)cc1	0%	5µM*	2	0%	0%
CNc1ccc(/C=C(\C#N)C(=O)Nc2ccccn2)cc1[N+](=O)[O-]	12%	12%	87*	8%	-7%
CC(Cc1ccccc1)NC(=O)c1cc2ccccc2o1 (stereo not given)	?	7.1µM*	0	-13%	1%
O=C(Cn1cccc1C(=O)c1ccccc1)NCCCc1ccccc1	4µM*	11%	-1	-14%	.
Cc1ccc(Nc2ncc3c(n2)CC(C)(C)CC3=O)cc1	3%	2µM*	1	-20%	-2%
COc1cc2c(cc1OC)C(c1ccc(F)cc1)N(c1ccc(F)cc1)C(=O)C2 (stereo not given)	.	.	.	-6%	.
OC[C@@H]1CCC[C@@H](n2cnc3c(=S)nc[nH]c32)O1	.	-12%	.	.	.
Cc1cccc(NC(=O)Nc2ccc3c(c2)CCC3)c1	16%	4.5µM*	-1	-7%	-1%
COc1ccc(N2CCN(C(=O)c3cnn(-c4ccc(F)cc4)c3-n3cccc3)CC2)cc1	.	-5%	.	-9%	.
COc1ccc(OCCC(=O)N2CCN(C)CC2)cc1	-6%	-7%	0	-3%	-3%
Cc1ccc(Oc2nc3ccccn3c(=O)c2/C=C(\C#N)c2nc3ccccc3s2)c(C)c1	.	.	.	5%	.
Cc1cccc(OCc2ccc(-c3nc(C#N)c(NCc4cccnc4)o3)o2)c1	.	.	.	37%	.
O=C(Nc1ccc2ccccc2n1)C1CCCCC1	19%	2.8µM*	1	5%	-14%
Cc1cccc(NC(=O)CNc2cc(C)ccc2C)c1	10%	13µM*	-2	-19%	1%
CCOc1ccc(C(=O)Nc2ccc(-c3nc4ccccc4[nH]3)cc2)cc1[N+](=O)[O-]	-10%	3.2µM*!	0	-9%	-21%
Cn1cccc1/C=C1\SC(=O)N(c2ccccc2)C1=O	-28%	?	250*	-2%	-1%
CN(C(=O)CSc1nc2ccc(NC(=O)c3cccs3)cc2s1)c1ccccc1	.	-17%	.	5%	.
SMILES	Integrin act MD	BRCA1 expr act	IL2 activator	Apoferritin bind	PKM2 act
c1ccc(CCc2nc(-c3cccnc3)no2)cc1	-1%	10µM*	-1	-6%	0%
N#Cc1ccc(Sc2nc3ccccc3[nH]2)cc1C#N	10µM*	-38%	1	-20%	26%
COC(=O)c1sc(NC(=O)c2oc3ccccc3c2C)nc1C	21%	7.1µM*	1	-14%	0%
CCN1C(=O)c2cccc3c(S(=O)(=O)Nc4ncccc4C)ccc1c23	?	-52%	-2	-12%	11µM*
Cc1cccc(N/N=C2/COC(C)(C)CC2=O)c1	-1%	7.9µM*	-2	-23%	5%
CCN(CC)c1ccc(NC(=O)CN2CCN(S(=O)(=O)c3ccc(C(C)C)cc3)CC2)cc1	.	.	.	-4%	.

Screening results as filed in PubChem.
